# In PubChem BioAssay AID720706 (Broad Institute, 2013):
# About 5,500 (1.6%) of roughly 350,000 compounds were called active.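 Rule for the calls: active = significant combined selectivity score with lowered wild-type GFP, culture density cut under 30%, mutant RFP and density less affected; inactive = any of these conditions unmet.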 The full list was thinned out, with actives kept by preference.
# Experiment: reduced GFP signal of wild-type E. coli, primary screen, bacterial rRNA inhibitor project, GFP/RFP fluorescence, OD600, single point (AID 720706)
# Settings: E. coli WT GFP vs humanized-ribosome RFP mutants, 24 h; GFP signal change (wild-type ribosome): stronger effect = lower value, DMSO median 0, no signal -100; OD600 change: measured here: OD600 growth, DMSO median 0, no signal -100; RFP signal change: measured here: RFP humanized mutant strains, DMSO median 0, no signal -100, concentration not given here
Compound,GFP signal change (wild-type ribosome),OD600 change [%],RFP signal change [%]
CCC(=O)N1C[C@@H](C)[C@H](OC)CN(C)C(=O)c2ccc(NC(=O)c3cc(C)on3)cc2OC[C@H]1C,0.768% (inactive),1.75,-1.23
CCCCN1CC(C)(C)[C@H](CC(=O)Nc2ccc(Br)cc2)C1=O,-12.6% (inactive),-27.4,-4.18
COc1ccc2c3c([nH]c2c1)[C@H](CO)N(CC1CC1)CC31CN(C(=O)Nc2cccc(F)c2)C1,-4% (inactive),-2.33,0.442
C[C@H](CO)N1C[C@H](C)[C@@H](CN(C)Cc2ccccc2)Oc2c(NC(=O)CCCCCC(=O)Nc3ccccc3N)cccc2C1=O,-10% (inactive),-16.3,2.5
COc1ccc(C(=O)C2CCCN(Cc3ccc4nonc4c3)C2)c(C)c1 (stereo unspecified),-32.5% (active),-18.1,-4.26
O=C(C1CCCC1)N1CC(=O)N2[C@@H](CO)[C@H](c3ccc(C#CC4CCCC4)cc3)[C@@H]2C1,-40.8% (inactive),-65.7,1.78
Cn1cnc(S(=O)(=O)N2C[C@@H](O)COC[C@H]3O[C@H](CC(=O)N4CCN(c5ccccc5)CC4)CC[C@@H]32)c1,9.71% (inactive),22,-0.0733
COc1ccc2c3c(n(C)c2c1)[C@H](CO)N(C(=O)c1ccc(F)cc1)CC31CCN(C(C)=O)CC1,-0.941% (inactive),9.11,-3.57
C[C@@H]1CN([C@@H](C)CO)S(=O)(=O)c2ccc(C#CCN(C)C)cc2O[C@@H]1CN(C)S(=O)(=O)c1cccc(F)c1,-0.828% (inactive),-6.54,0.409
O=C(O)c1ccc(N/N=C/c2cn(-c3ccccc3)nc2-c2cccs2)cc1,-27.8% (active),-18.5,-5.29
COc1ccc(S(=O)(=O)Nc2ccc3cn[nH]c3c2)cc1[N+](=O)[O-],3.58% (inactive),9.25,-2.09
CCOC(=O)c1ccn(S(=O)(=O)c2ccc(C)cc2)c1-c1ccccc1,-4.05% (inactive),-26.5,-5.7
COc1ccccc1N1CCN(Cc2cc(OC)c3c(c2)OCO3)CC1,-2.5% (inactive),-4.28,-3.78
COc1ccccc1C1/C(=C(/O)c2ccc(C)cc2)C(=O)C(=O)N1Cc1ccco1 (stereo unspecified),6.88% (inactive),7.9,1.73
CN1C(=O)c2cc(NC(=O)c3ccccc3)ccc2OC[C@H]2O[C@@H](CC(=O)O)CC[C@@H]21,2.79% (inactive),3.92,-0.251
Oc1ccc(-n2nnnc2SCc2c(F)cccc2Cl)cc1,-53.5% (inactive),-72.8,-14.2

Compound,GFP signal change (wild-type ribosome),OD600 change [%],RFP signal change [%]
COc1cccc(CNC(=O)COC(=O)CN2C(=O)NC3(CCCCC3C)C2=O)c1 (stereo unspecified),3.13% (inactive),0.95,0.493
Nc1ccn([C@@H]2O[C@H](C(=O)N[C@H]3CCCCNC3=O)[C@@H](O)[C@H]2O)c(=O)n1,23% (inactive),2.48,2.71
Cc1ccc(C(=O)OCC(=O)N2CC(C)CC(C)C2)cc1S(=O)(=O)N1CCCCC1 (stereo unspecified),-26.5% (inactive),-33.2,-6.95
CNC(=O)C(NC(=O)c1ccccc1)=C(C)C,10.9% (inactive),9.13,-0.414
O=C(Nc1ccc(C2CC2(Cl)Cl)cc1)c1cccc([N+](=O)[O-])c1 (stereo unspecified),-27.9% (active),-19.1,-6.25
COc1ccc2c3c(n(C)c2c1)[C@H](CO)N(CC1CCCCC1)CC31CCN(Cc2nccs2)CC1,5.15% (inactive),-34.3,21.2
O=C(N/N=C/c1cccc(O)c1)c1cc2c(ccc3ccccc32)o1,-16.9% (inactive),-25.4,6.33
Cc1ccc(Cn2nnc3c(=O)[nH]c(C4CCN(S(=O)(=O)/C=C/c5ccccc5)CC4)nc32)cc1,-1.02% (inactive),-8.59,5.14
CC1CCN(c2c(NCc3ccc(C(=O)NCc4ccccc4)cc3)c(=O)c2=O)CC1,-2.23% (inactive),0.92,2.65
COCC#Cc1ccc([C@@H]2[C@@H](CO)N3C(=O)CN(C(=O)Nc4cc(F)ccc4F)C[C@@H]23)cc1,-10.5% (inactive),-5.07,3.1
O=S(=O)(Nc1ccc(O)c2ccccc12)c1ccc(OC(F)(F)F)cc1,-28.6% (active),-14.2,-9.13
C[C@H]1CCCCO[C@H](CN(C)Cc2ccccc2)[C@@H](C)CN([C@@H](C)CO)C(=O)c2cc(NS(C)(=O)=O)ccc2O1,2.67% (inactive),3.64,-3.91
O=C1N[C@H](Cc2ccccc2)COCc2cn(nn2)CC[C@@H]1Cc1ccc(-c2ccccc2)cc1,-0.275% (inactive),6.34,-4.54
COc1ccccc1S(=O)(=O)N[C@@H]1C=C[C@H](CC(=O)N2CCN(C)CC2)O[C@@H]1CO,3.92% (inactive),11.8,-3.5
C[C@H]1CCCCO[C@@H](CN(C)C(=O)Nc2cccc3ccccc23)[C@@H](C)CN([C@@H](C)CO)C(=O)c2cc(NS(=O)(=O)c3cn(C)cn3)ccc2O1,0.08% (inactive),-14.1,8.18
COc1cc(F)c(C2=CC(=O)CC(C)(C)C2)cc1F,-21.1% (active),-16.7,2.19
